# Legend:
# Experiment in all cases: SPOT peptide array binding signal intensity (averaged, normalized) (arbitrary units (background-subtracted, floor 0; scale differs between SH3 domains)); higher = stronger binding of the SH3 domain to the peptide
# AgAbp1 = target: AgAbp1
# In short: (§1)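 To measure binding, SH3 domains from four yeast species were fused to GST, expressed in E. coli BL21(DE3) and purified on glutathione Sepharose. Each domain was incubated at 10 μg/ml overnight at 4°C on cellulose membranes with synthetic 15-mer peptides whose cysteines were replaced by serines. Anti-GST antibody, an HRP anti-mouse secondary and luminol were used for detection, and images were quantified with Genespotter. Reported binding signal is normalized, background-subtracted spot intensity averaged over replicates, in arbitrary units that differ between domains.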
# AgBbc1 = target: AgBbc1
# In short: as §1
# AgBem1-D1 = target: AgBem1-D1
# In short: as §1
# AgBzz1-D1 = target: AgBzz1-D1
# In short: as §1
# AgBzz1-D2 = target: AgBzz1-D2
# In short: as §1
# AgCyk3 = target: AgCyk3
# In short: as §1
# AgFus1 = target: AgFus1
# In short: as §1
# AgHof1 = target: AgHof1
# In short: as §1
# AgHse1 = target: AgHse1
# In short: as §1
# AgLsb1 = target: AgLsb1
# In short: as §1
# AgLsb4 = target: AgLsb4
# In short: as §1
# AgMyo5 = target: AgMyo5
# In short: as §1
# AgNbp2 = target: AgNbp2
# In short: as §1
# AgRvs167 = target: AgRvs167
# In short: as §1
# AgSho1 = target: AgSho1
# In short: as §1
# AgSla1-D1-D2 = target: AgSla1-D1-D2
# In short: as §1
# AgSla1-D3 = target: AgSla1-D3
# In short: as §1
# CaAbp1-D1 = target: CaAbp1-D1
# In short: as §1
# CaAbp1-D2 = target: CaAbp1-D2
# In short: as §1
# CaBbc1 = target: CaBbc1
# In short: as §1
# CaBem1-D1 = target: CaBem1-D1
# In short: as §1
# CaBzz1-D1 = target: CaBzz1-D1
# In short: as §1
# CaBzz1-D2 = target: CaBzz1-D2
# In short: as §1
# CaCyk3 = target: CaCyk3
# In short: as §1
# CaFus1 = target: CaFus1
# In short: as §1
# CaHof1 = target: CaHof1
# In short: as §1
# CaHse1 = target: CaHse1
# In short: as §1
# CaLsb1 = target: CaLsb1
# In short: as §1
# CaLsb4 = target: CaLsb4
# In short: as §1
# CaMyo5 = target: CaMyo5
# In short: as §1
# CaNbp2 = target: CaNbp2
# In short: as §1
# CaRvs167 = target: CaRvs167
# In short: as §1
# CaRvs167-3 = target: CaRvs167-3
# In short: as §1
# CaSho1 = target: CaSho1
# In short: as §1
# CaSla1-D1-D2 = target: CaSla1-D1-D2
# In short: as §1
# CaSla1-D3 = target: CaSla1-D3
# In short: as §1
# ScAbp1 = target: ScAbp1
# In short: as §1
# ScBbc1 = target: ScBbc1
# In short: as §1
# ScBem1-D1 = target: ScBem1-D1
# In short: as §1
# ScBzz1-D1 = target: ScBzz1-D1
# In short: as §1
# ScBzz1-D2 = target: ScBzz1-D2
# In short: as §1
# ScCyk3 = target: ScCyk3
# In short: as §1
# ScFus1 = target: ScFus1
# In short: as §1
# ScHof1 = target: ScHof1
# In short: as §1
# ScHse1 = target: ScHse1
# In short: as §1
# ScLsb1 = target: ScLsb1
# In short: as §1
# ScLsb2 = target: ScLsb2
# In short: as §1
# ScLsb3 = target: ScLsb3
# In short: as §1
# ScLsb4 = target: ScLsb4
# In short: as §1
# ScMyo3 = target: ScMyo3
# In short: as §1
# ScMyo5 = target: ScMyo5
# In short: as §1
# ScNbp2 = target: ScNbp2
# In short: as §1
# ScPex13 = target: ScPex13
# In short: as §1
# ScRvs167 = target: ScRvs167
# In short: as §1
# ScSho1 = target: ScSho1
# In short: as §1
# ScSla1-D1-D2 = target: ScSla1-D1-D2
# In short: as §1
# ScSla1-D3 = target: ScSla1-D3
# In short: as §1
# SpAbp1-D1 = target: SpAbp1-D1
# In short: as §1
# SpBbc1 = target: SpBbc1
# In short: as §1
# SpBzz1-D1 = target: SpBzz1-D1
# In short: as §1
# SpBzz1-D2 = target: SpBzz1-D2
# In short: as §1
# SpCyk3 = target: SpCyk3
# In short: as §1
# SpHof1 = target: SpHof1
# In short: as §1
# SpHof1-2 = target: SpHof1-2
# In short: as §1
# SpHof1-3 = target: SpHof1-3
# In short: as §1
# SpHse1 = target: SpHse1
# In short: as §1
# SpLsb1 = target: SpLsb1
# In short: as §1
# SpLsb4 = target: SpLsb4
# In short: as §1
# SpMyo1 = target: SpMyo1
# In short: as §1
# SpNbp2 = target: SpNbp2
# In short: as §1
# SpPex13 = target: SpPex13
# In short: as §1
# SpRvs167 = target: SpRvs167
# In short: as §1
# SpSla1-D1-D2 = target: SpSla1-D1-D2
# In short: as §1
# SpSla1-D3 = target: SpSla1-D3
# In short: as §1
binder,measurement,setting,value
VAPPPLPNRQLPNLD,SPOT peptide array binding signal intensity,AgAbp1,1.5
same,SPOT peptide array binding signal intensity,AgBbc1,45.5
same,SPOT peptide array binding signal intensity,AgBem1-D1,16
same,SPOT peptide array binding signal intensity,AgBzz1-D1,3
same,SPOT peptide array binding signal intensity,AgBzz1-D2,≤ 0
same,SPOT peptide array binding signal intensity,AgCyk3,≤ 0
same,SPOT peptide array binding signal intensity,AgFus1,≤ 0
same,SPOT peptide array binding signal intensity,AgHof1,247
same,SPOT peptide array binding signal intensity,AgHse1,51
same,SPOT peptide array binding signal intensity,AgLsb1,693
same,SPOT peptide array binding signal intensity,AgLsb4,5100
same,SPOT peptide array binding signal intensity,AgMyo5,364
same,SPOT peptide array binding signal intensity,AgNbp2,≤ 0
same,SPOT peptide array binding signal intensity,AgRvs167,952
same,SPOT peptide array binding signal intensity,AgSho1,≤ 0
same,SPOT peptide array binding signal intensity,AgSla1-D1-D2,1.5
same,SPOT peptide array binding signal intensity,AgSla1-D3,≤ 0
same,SPOT peptide array binding signal intensity,CaAbp1-D1,≤ 0
same,SPOT peptide array binding signal intensity,CaAbp1-D2,5
same,SPOT peptide array binding signal intensity,CaBbc1,252
same,SPOT peptide array binding signal intensity,CaBem1-D1,≤ 0
same,SPOT peptide array binding signal intensity,CaBzz1-D1,14
same,SPOT peptide array binding signal intensity,CaBzz1-D2,4
same,SPOT peptide array binding signal intensity,CaCyk3,1
same,SPOT peptide array binding signal intensity,CaFus1,≤ 0
same,SPOT peptide array binding signal intensity,CaHof1,2
same,SPOT peptide array binding signal intensity,CaHse1,569
same,SPOT peptide array binding signal intensity,CaLsb1,3.25
same,SPOT peptide array binding signal intensity,CaLsb4,4840
same,SPOT peptide array binding signal intensity,CaMyo5,2.5
same,SPOT peptide array binding signal intensity,CaNbp2,28.5
same,SPOT peptide array binding signal intensity,CaRvs167,3100
same,SPOT peptide array binding signal intensity,CaRvs167-3,≤ 0
same,SPOT peptide array binding signal intensity,CaSho1,≤ 0
same,SPOT peptide array binding signal intensity,CaSla1-D1-D2,≤ 0
same,SPOT peptide array binding signal intensity,CaSla1-D3,≤ 0
same,SPOT peptide array binding signal intensity,ScAbp1,2
same,SPOT peptide array binding signal intensity,ScBbc1,≤ 0
same,SPOT peptide array binding signal intensity,ScBem1-D1,≤ 0
same,SPOT peptide array binding signal intensity,ScBzz1-D1,3.5
same,SPOT peptide array binding signal intensity,ScBzz1-D2,≤ 0
same,SPOT peptide array binding signal intensity,ScCyk3,≤ 0
same,SPOT peptide array binding signal intensity,ScFus1,≤ 0
same,SPOT peptide array binding signal intensity,ScHof1,39.2
same,SPOT peptide array binding signal intensity,ScHse1,10.5
same,SPOT peptide array binding signal intensity,ScLsb1,1610
same,SPOT peptide array binding signal intensity,ScLsb2,203
same,SPOT peptide array binding signal intensity,ScLsb3,8010
same,SPOT peptide array binding signal intensity,ScLsb4,4010
same,SPOT peptide array binding signal intensity,ScMyo3,321
same,SPOT peptide array binding signal intensity,ScMyo5,208
same,SPOT peptide array binding signal intensity,ScNbp2,≤ 0
same,SPOT peptide array binding signal intensity,ScPex13,1660
same,SPOT peptide array binding signal intensity,ScRvs167,2740
same,SPOT peptide array binding signal intensity,ScSho1,≤ 0
same,SPOT peptide array binding signal intensity,ScSla1-D1-D2,≤ 0
same,SPOT peptide array binding signal intensity,ScSla1-D3,≤ 0
same,SPOT peptide array binding signal intensity,SpAbp1-D1,8
same,SPOT peptide array binding signal intensity,SpBbc1,≤ 0
same,SPOT peptide array binding signal intensity,SpBzz1-D1,176
same,SPOT peptide array binding signal intensity,SpBzz1-D2,≤ 0
same,SPOT peptide array binding signal intensity,SpCyk3,5
same,SPOT peptide array binding signal intensity,SpHof1,≤ 0
same,SPOT peptide array binding signal intensity,SpHof1-2,11.5
same,SPOT peptide array binding signal intensity,SpHof1-3,31
same,SPOT peptide array binding signal intensity,SpHse1,71.5
same,SPOT peptide array binding signal intensity,SpLsb1,1020
same,SPOT peptide array binding signal intensity,SpLsb4,5980
same,SPOT peptide array binding signal intensity,SpMyo1,461
same,SPOT peptide array binding signal intensity,SpNbp2,≤ 0
same,SPOT peptide array binding signal intensity,SpPex13,≤ 0
same,SPOT peptide array binding signal intensity,SpRvs167,3250
same,SPOT peptide array binding signal intensity,SpSla1-D1-D2,≤ 0
same,SPOT peptide array binding signal intensity,SpSla1-D3,≤ 0
VLRFLGFPLPIFEKG,SPOT peptide array binding signal intensity,SpBzz1-D2,1
same,SPOT peptide array binding signal intensity,SpCyk3,3
same,SPOT peptide array binding signal intensity,SpHof1,13.8
same,SPOT peptide array binding signal intensity,SpHof1-2,5.5
same,SPOT peptide array binding signal intensity,SpHof1-3,486
same,SPOT peptide array binding signal intensity,SpHse1,1290
same,SPOT peptide array binding signal intensity,SpLsb1,≤ 0
same,SPOT peptide array binding signal intensity,SpLsb4,≤ 0
same,SPOT peptide array binding signal intensity,SpMyo1,≤ 0
same,SPOT peptide array binding signal intensity,SpNbp2,37.5
same,SPOT peptide array binding signal intensity,SpPex13,5
same,SPOT peptide array binding signal intensity,SpRvs167,≤ 0
same,SPOT peptide array binding signal intensity,SpSla1-D1-D2,3
same,SPOT peptide array binding signal intensity,SpSla1-D3,1
FYNRTAFQLPGDARV,SPOT peptide array binding signal intensity,AgAbp1,1.5
same,SPOT peptide array binding signal intensity,AgBbc1,0.5
same,SPOT peptide array binding signal intensity,AgBem1-D1,≤ 0
same,SPOT peptide array binding signal intensity,AgBzz1-D1,39.5
same,SPOT peptide array binding signal intensity,AgBzz1-D2,39
same,SPOT peptide array binding signal intensity,AgCyk3,2
same,SPOT peptide array binding signal intensity,AgFus1,12
same,SPOT peptide array binding signal intensity,AgHof1,12.2
same,SPOT peptide array binding signal intensity,AgHse1,18
same,SPOT peptide array binding signal intensity,AgLsb1,1140
same,SPOT peptide array binding signal intensity,AgLsb4,≤ 0
same,SPOT peptide array binding signal intensity,AgMyo5,9.5
same,SPOT peptide array binding signal intensity,AgNbp2,≤ 0
same,SPOT peptide array binding signal intensity,AgRvs167,1.83
same,SPOT peptide array binding signal intensity,AgSho1,≤ 0
same,SPOT peptide array binding signal intensity,AgSla1-D1-D2,1
same,SPOT peptide array binding signal intensity,AgSla1-D3,1
same,SPOT peptide array binding signal intensity,CaAbp1-D1,7
same,SPOT peptide array binding signal intensity,CaAbp1-D2,≤ 0
same,SPOT peptide array binding signal intensity,CaBbc1,3
same,SPOT peptide array binding signal intensity,CaBem1-D1,16
same,SPOT peptide array binding signal intensity,CaBzz1-D1,37.5
same,SPOT peptide array binding signal intensity,CaBzz1-D2,30.5
same,SPOT peptide array binding signal intensity,CaCyk3,5
same,SPOT peptide array binding signal intensity,CaFus1,21.5
same,SPOT peptide array binding signal intensity,CaHof1,0.5
same,SPOT peptide array binding signal intensity,CaHse1,2
same,SPOT peptide array binding signal intensity,CaLsb1,410
same,SPOT peptide array binding signal intensity,CaLsb4,≤ 0
same,SPOT peptide array binding signal intensity,CaMyo5,13.5

# From the supplement of paper PMC4466140
